# Measurements reported in PubChem BioAssay.
# Results filed as inconclusive are left out. Calls of active or inactive are those of the source.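 The calls were made as follows, unless noted: active = normalized viability below 100% at a tested concentration; inactive = the rest.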
# What was measured:
# [1] = growth inhibition of DIPG glioma cells, dose response, cell-based, SU-DIPG-XVII, MIPE5.0, CellTiter-Glo, qHTS (AID 1347060; cut-off not given, nearly all actives have AC50 up to about 26 µM;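 also: cells exposed to compound for 48 hours before viability readout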); conditions: SU-DIPG-XVII viability, CellTiter-Glo ATP luminescence
# [2] = growth inhibition of DIPG glioma cells, dose response, cell-based, SU-DIPG-XIII, MIPE4.0, CellTiter-Glo, qHTS (AID 1347061; cut-off not given, nearly all actives have AC50 up to about 37 µM;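 also: cells exposed to compound for 48 hours before readout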); conditions: SU-DIPG-XIII viability, CellTiter-Glo ATP luminescence
# [3] = growth inhibition of DIPG glioma cells, dose response, cell-based, JHH-DIPG-1, MIPE4.0, CellTiter-Glo, qHTS (AID 1347062; cut-off not given, nearly all actives have AC50 up to about 27 µM;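 also: cells exposed to compound for two days before readout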); conditions: JHH-DIPG-1 viability, CellTiter-Glo ATP luminescence
# [4] = growth inhibition of DIPG glioma cells, dose response, cell-based, SU-DIPG-IV, MIPE4.0, CellTiter-Glo, qHTS (AID 1347063; cut-off not given, nearly all actives have AC50 up to about 30 µM;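 also: compound exposure lasted 48 hours before the viability readout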); conditions: SU-DIPG-IV viability, CellTiter-Glo ATP luminescence
# [5] = growth inhibition of DIPG glioma cells, dose response, cell-based, SU-DIPG-XIII, MIPE5.0, CellTiter-Glo, qHTS (AID 1347064; cut-off not given, nearly all actives have AC50 up to about 23 µM;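 also: cells exposed to compound for 48 hours before the viability read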); conditions: SU-DIPG-XIII viability, CellTiter-Glo ATP luminescence
# [6] = viability loss in pontine glioma line – cell-based, SU-DIPG-XXV, MIPE5.0, CellTiter-Glo, qHTS, dose response (AID 1347065; cut-off not given, nearly all actives have AC50 up to about 26 µM;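 also: cells exposed to compound for 48 hours before ATP readout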); conditions: CellTiter-Glo ATP luminescence
# [7] = SU-DIPG-VI glioma cell viability, MIPE4.0 library, CellTiter-Glo luminescence, qHTS (AID 1347066; cut-off not given, nearly all actives have AC50 up to about 30 µM;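 also: cells exposed to compound for 48 hours before readout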); conditions: CellTiter-Glo ATP luminescence
# [8] = JHH-DIPG-1 glioma cell viability, MIPE5.0 library, CellTiter-Glo luminescence, qHTS (AID 1347067; cut-off not given, nearly all actives have AC50 up to about 26 µM;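 also: cells exposed to compound for 48 hours before readout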); conditions: JHH-DIPG-1 glioma viability, CellTiter-Glo ATP luminescence
# [9] = sensitizers of A549 cells to miR-34 induction, primary screen, imaging, A549 dox-inducible miR-34, nuclei and caspase counts (AID 1347080;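 active = compounds whose cell count with miR-34 switched on is under 0.7 times the count with it off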); conditions: A549 miR-34 inducible, Hoechst nuclei count, 48 h
# [10] = modifiers of HSF1 nuclear foci, imaging, Selleck Cancer Library (AID 1347162; in the data active = plate-normalised HSF1 focus index below about 0.46); conditions: human cells, at 10 µM; SSMD: measured here: HSF1 foci SSMD mean; cell count: measured here: cell number; plate-normalised HSF1 focus index: stronger effect = lower value
# [11] = survival rescue of mitochondrial mutant cells in low glucose, primary screen, MELAS cybrids, Rieske KO mouse fibroblasts, CellTiter-Glo (AID 1508586;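 active = mean z-score across replicates of 1.96 or higher in either the MELAS or the Rieske mutant cell line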;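 also: z relative to plate mean and SD of compound and empty wells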)
# [12] = ovarian cancer cell viability with rucaparib, profiling panel, oncology-focused library, rucaparib conditional (AID 1508598); conditions: patient-derived ovarian cancer cells, CellTiter-Glo viability, 144 h, stronger effect = lower value
structure (smiles),measurement,setting,value
Nc1ccc(C(=O)Nc2cccc(-c3nc(N4CCOCC4)c4oc5ncccc5c4n3)c2)cn1,AC50,[1],4.68 µM (active)
same,AC50,[2],18.7 µM (active)
same,AC50,[3],16.6 µM (active)
same,AC50,[4],16.6 µM (active)
same,AC50,[5],8.33 µM (active)
same,AC50,[6],2.09 µM (active)
same,AC50,[7],11.8 µM (active)
same,AC50,[8],8.33 µM (active)
same,fold change,"[9]; stronger effect = lower value, cell number ratio, induced over uninduced",1.02 (inactive)
same,fold change,[9]; measured here: relative caspase fold change +Dox/-Dox,0.903
same,cell count,"[9]; measured here: total cells with miR-34 induction, stronger effect = lower value",2410
same,cell count,[9]; measured here: total cells without miR-34 induction,2370
same,SSMD,[10],-0.394
same,cell count,[10],6980
same,plate-normalised HSF1 focus index,[10],0.989 (inactive)
same,z-score,"[11]; MELAS cybrid survival, CellTiter-Glo 48 h, stronger effect = higher value",3.1 (active)
same,z-score,"[11]; Rieske KO mouse fibroblast survival, CellTiter-Glo 72 h",-2.85
same,viability,"[12]; at 0.000305 µM, OCI-C5x cells, with rucaparib 10 µM, 100% = cells with rucaparib alone",106% (inactive)
same,viability,"[12]; at 0.000305 µM, OCI-C5x cells, without rucaparib",111% (inactive)
same,viability,"[12]; at 0.000305 µM, OCI-P5x cells, with rucaparib 20 µM, 100% = cells with rucaparib alone",83.5% (active)
same,viability,"[12]; at 0.000305 µM, OCI-P5x cells, without rucaparib",86.3% (active)
same,viability,"[12]; at 0.00122 µM, OCI-C5x cells, with rucaparib 10 µM, 100% = cells with rucaparib alone",106% (inactive)
same,viability,"[12]; at 0.00122 µM, OCI-C5x cells, without rucaparib",107% (inactive)
same,viability,"[12]; at 0.00122 µM, OCI-P5x cells, with rucaparib 20 µM, 100% = cells with rucaparib alone",68.8% (active)
same,viability,"[12]; at 0.00122 µM, OCI-P5x cells, without rucaparib",85.2% (active)
same,viability,"[12]; at 0.00488 µM, OCI-C5x cells, with rucaparib 10 µM, 100% = cells with rucaparib alone",105% (inactive)
same,viability,"[12]; at 0.00488 µM, OCI-C5x cells, without rucaparib",108% (inactive)
same,viability,"[12]; at 0.00488 µM, OCI-P5x cells, with rucaparib 20 µM, 100% = cells with rucaparib alone",71.1% (active)
same,viability,"[12]; at 0.00488 µM, OCI-P5x cells, without rucaparib",81% (active)
same,viability,"[12]; at 0.0195 µM, OCI-C5x cells, with rucaparib 10 µM, 100% = cells with rucaparib alone",115% (inactive)
same,viability,"[12]; at 0.0195 µM, OCI-C5x cells, without rucaparib",112% (inactive)
same,viability,"[12]; at 0.0195 µM, OCI-P5x cells, with rucaparib 20 µM, 100% = cells with rucaparib alone",56.8% (active)
same,viability,"[12]; at 0.0195 µM, OCI-P5x cells, without rucaparib",74.2% (active)
same,viability,"[12]; at 0.0781 µM, OCI-C5x cells, with rucaparib 10 µM, 100% = cells with rucaparib alone",122% (inactive)
same,viability,"[12]; at 0.0781 µM, OCI-C5x cells, without rucaparib",117% (inactive)
same,viability,"[12]; at 0.0781 µM, OCI-P5x cells, with rucaparib 20 µM, 100% = cells with rucaparib alone",114% (inactive)
same,viability,"[12]; at 0.0781 µM, OCI-P5x cells, without rucaparib",117% (inactive)
same,viability,"[12]; at 0.313 µM, OCI-C5x cells, with rucaparib 10 µM, 100% = cells with rucaparib alone",147% (inactive)
same,viability,"[12]; at 0.313 µM, OCI-C5x cells, without rucaparib",131% (inactive)
same,viability,"[12]; at 0.313 µM, OCI-P5x cells, with rucaparib 20 µM, 100% = cells with rucaparib alone",109% (inactive)
same,viability,"[12]; at 0.313 µM, OCI-P5x cells, without rucaparib",119% (inactive)
same,viability,"[12]; at 1.25 µM, OCI-C5x cells, with rucaparib 10 µM, 100% = cells with rucaparib alone",150% (inactive)
same,viability,"[12]; at 1.25 µM, OCI-C5x cells, without rucaparib",151% (inactive)
same,viability,"[12]; at 1.25 µM, OCI-P5x cells, with rucaparib 20 µM, 100% = cells with rucaparib alone",111% (inactive)
same,viability,"[12]; at 1.25 µM, OCI-P5x cells, without rucaparib",107% (inactive)
same,viability,"[12]; at 5 µM, OCI-C5x cells, with rucaparib 10 µM, 100% = cells with rucaparib alone",178% (inactive)
same,viability,"[12]; at 5 µM, OCI-C5x cells, without rucaparib",138% (inactive)
same,viability,"[12]; at 5 µM, OCI-P5x cells, with rucaparib 20 µM, 100% = cells with rucaparib alone",80% (active)
same,viability,"[12]; at 5 µM, OCI-P5x cells, without rucaparib",78.9% (active)
